# Target: pT7_6His-AlfaTag-HOXD13 (human, UniProt P35453 263-343)
# Experiment: PADIT-seq
# Settings: dsDNA, one strand shown
# pT7_6His-AlfaTag-HOXD13, sequence (P35453 263-343): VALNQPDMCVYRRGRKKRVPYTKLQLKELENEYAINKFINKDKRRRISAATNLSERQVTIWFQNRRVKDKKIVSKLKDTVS
row,Sequence,binding signal
1,CTCGAGGATATCAAGATCTGGCCTCGGCGTTTTATAAGGAACCTCTAGCTAGCCGACTCACTATAGGGATAATCGCCCTGAGCAAAGACC,3.26 ± 0.0829 log2FC
2,CTCGAGGATATCAAGATCTGGCCTCGGCTATTTAAAAGGAACCTCTAGCTAGCCGACTCACTATAGGGATAATCGCCCTGAGCAAAGACC,2.42 ± 0.0909 log2FC
3,CTCGAGGATATCAAGATCTGGCCTCGGCCGCCCATCTGGAACCTCTAGCTAGCCGACTCACTATAGGGATAATCGCCCTGAGCAAAGACC,-0.946 ± 0.119 log2FC
4,CTCGAGGATATCAAGATCTGGCCTCGGCCACTTAAAAGGAACCTCTAGCTAGCCGACTCACTATAGGGATAATCGCCCTGAGCAAAGACC,1.17 ± 0.0931 log2FC
5,CTCGAGGATATCAAGATCTGGCCTCGGCAAAATAAAAGGAACCTCTAGCTAGCCGACTCACTATAGGGATAATCGCCCTGAGCAAAGACC,1.46 ± 0.0905 log2FC
6,CTCGAGGATATCAAGATCTGGCCTCGGCGTTTTAGTAGGAACCTCTAGCTAGCCGACTCACTATAGGGATAATCGCCCTGAGCAAAGACC,1.61 ± 0.098 log2FC
7,CTCGAGGATATCAAGATCTGGCCTCGGCGTTTTAATTGGAACCTCTAGCTAGCCGACTCACTATAGGGATAATCGCCCTGAGCAAAGACC,2.42 ± 0.0771 log2FC
8,CTCGAGGATATCAAGATCTGGCCTCGGCGAGTTAAAAGGAACCTCTAGCTAGCCGACTCACTATAGGGATAATCGCCCTGAGCAAAGACC,0.985 ± 0.0828 log2FC
9,CTCGAGGATATCAAGATCTGGCCTCGGCCGCCCAACAGGAACCTCTAGCTAGCCGACTCACTATAGGGATAATCGCCCTGAGCAAAGACC,-0.724 ± 0.117 log2FC
10,CTCGAGGATATCAAGATCTGGCCTCGGCATTTTACTAGGAACCTCTAGCTAGCCGACTCACTATAGGGATAATCGCCCTGAGCAAAGACC,3.18 ± 0.0699 log2FC
11,CTCGAGGATATCAAGATCTGGCCTCGGCGCGCCGGCGGGAACCTCTAGCTAGCCGACTCACTATAGGGATAATCGCCCTGAGCAAAGACC,-1.04 ± 0.18 log2FC
12,CTCGAGGATATCAAGATCTGGCCTCGGCATTCTAAAAGGAACCTCTAGCTAGCCGACTCACTATAGGGATAATCGCCCTGAGCAAAGACC,-0.358 ± 0.0968 log2FC
13,CTCGAGGATATCAAGATCTGGCCTCGGCTGTGTAAAAGGAACCTCTAGCTAGCCGACTCACTATAGGGATAATCGCCCTGAGCAAAGACC,1.46 ± 0.0852 log2FC
14,CTCGAGGATATCAAGATCTGGCCTCGGCTAGGTAAAAGGAACCTCTAGCTAGCCGACTCACTATAGGGATAATCGCCCTGAGCAAAGACC,-0.394 ± 0.106 log2FC
15,CTCGAGGATATCAAGATCTGGCCTCGGCGCGTGGCAGGGAACCTCTAGCTAGCCGACTCACTATAGGGATAATCGCCCTGAGCAAAGACC,-0.958 ± 0.118 log2FC
16,CTCGAGGATATCAAGATCTGGCCTCGGCGTTTTATATGGAACCTCTAGCTAGCCGACTCACTATAGGGATAATCGCCCTGAGCAAAGACC,3.04 ± 0.0717 log2FC
17,CTCGAGGATATCAAGATCTGGCCTCGGCAACTTAAAAGGAACCTCTAGCTAGCCGACTCACTATAGGGATAATCGCCCTGAGCAAAGACC,0.617 ± 0.0872 log2FC
18,CTCGAGGATATCAAGATCTGGCCTCGGCATTTTATGTGGAACCTCTAGCTAGCCGACTCACTATAGGGATAATCGCCCTGAGCAAAGACC,2.99 ± 0.0772 log2FC
19,CTCGAGGATATCAAGATCTGGCCTCGGCGTTTTATCAGGAACCTCTAGCTAGCCGACTCACTATAGGGATAATCGCCCTGAGCAAAGACC,2.41 ± 0.0928 log2FC
20,CTCGAGGATATCAAGATCTGGCCTCGGCGCGTTAAAAGGAACCTCTAGCTAGCCGACTCACTATAGGGATAATCGCCCTGAGCAAAGACC,1.22 ± 0.079 log2FC
21,CTCGAGGATATCAAGATCTGGCCTCGGCGTTTTACTGGGAACCTCTAGCTAGCCGACTCACTATAGGGATAATCGCCCTGAGCAAAGACC,2.76 ± 0.0911 log2FC
22,CTCGAGGATATCAAGATCTGGCCTCGGCCGCATAAAAGGAACCTCTAGCTAGCCGACTCACTATAGGGATAATCGCCCTGAGCAAAGACC,1.46 ± 0.0793 log2FC
23,CTCGAGGATATCAAGATCTGGCCTCGGCGCGCGAGCGGGAACCTCTAGCTAGCCGACTCACTATAGGGATAATCGCCCTGAGCAAAGACC,-0.654 ± 0.136 log2FC
24,CTCGAGGATATCAAGATCTGGCCTCGGCCTTTTACTTGGAACCTCTAGCTAGCCGACTCACTATAGGGATAATCGCCCTGAGCAAAGACC,0.95 ± 0.0821 log2FC
25,CTCGAGGATATCAAGATCTGGCCTCGGCATTTTAGTAGGAACCTCTAGCTAGCCGACTCACTATAGGGATAATCGCCCTGAGCAAAGACC,1.68 ± 0.0834 log2FC
26,CTCGAGGATATCAAGATCTGGCCTCGGCATTTTACCAGGAACCTCTAGCTAGCCGACTCACTATAGGGATAATCGCCCTGAGCAAAGACC,0.505 ± 0.0919 log2FC

# From paper doi:10.1101/2024.03.05.583629
